# Tests used:
# Details in all cases: concentration: 1 μM, replicates: in singlicate; n = 1
# [1] = tested on: CDC2L2
# [2] = tested on: T1, CDC2L5
# T1 construct: gene CDK13
# [3] = tested on: T2, CDK11
# T2 construct: gene CDK19
# [4] = tested on: CDK2
# [5] = tested on: CDK3
# [6] = tested on: CDK4-cyclinD1
# [7] = tested on: CDK4-cyclinD3
# [8] = tested on: CDK4
# [9] = tested on: CDK5
# [10] = tested on: CDK7
# [11] = tested on: CDK8
# [12] = tested on: CDK9
# [13] = tested on: CDKL1
# [14] = tested on: CDKL2
# [15] = tested on: CDKL3
# [16] = tested on: CDKL5
# [17] = tested on: CHEK1
# [18] = tested on: CHEK2
# [19] = tested on: CIT
# [20] = tested on: CLK1
# 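Also: KINOMEscan kinase panel screen.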
Compound,%Inh [1],%Inh [2],%Inh [3],%Inh [4],%Inh [5],%Inh [6],%Inh [7],%Inh [8],%Inh [9],%Inh [10],%Inh [11],%Inh [12],%Inh [13],%Inh [14],%Inh [15],%Inh [16],%Inh [17],%Inh [18],%Inh [19],%Inh [20]
C[C@@H]1CC[C@@H](C(=O)Nc2ccccc2)CN1c1cc(-c2ccc3c(N)n[nH]c3c2)nc(N)n1 [GSK2286062],20%,0%,0%,20%,0%,0%,0%,16%,0%,0%,19%,4%,0%,7%,0%,0%,0%,26%,8%,14%
O=C(Nc1n[nH]c2nc(-c3ccc(O)cc3)ccc12)C1CC1 [SB-710363],0%,69%,0%,75%,84%,83%,78%,0%,0%,41%,0%,36%,39%,96.6%,44%,41%,0%,4%,29%,15%
c1ccc(Oc2ccc(Nc3ccnc4cc(-c5ccc(CNCCN6CCOCC6)o5)ccc34)cc2)nc1 [GW567145],5%,0%,1%,0%,0%,38%,0%,1%,0%,8%,55%,0%,2%,9%,0%,0%,0%,90.6%,7%,17%
Fc1ccc(-c2ncn(C3CCNCC3)c2-c2ccnc(Oc3ccc(-c4ccccc4)cc3)n2)cc1 [SB-245391],9%,43%,22%,19%,26%,0%,34%,15%,0%,41%,92.8%,12%,28%,0%,32%,0%,0%,0%,98.9%,21%
COc1cc(Nc2nccc(N3CCC(NC(=O)c4cc5ccccc5s4)C3)n2)cc(OC)c1OC (stereo not shown) [GSK1379760],5%,0%,19%,0%,11%,41%,0%,14%,0%,16%,38%,5%,11%,43%,13%,1%,0%,16%,0%,4%
COc1cccc(-c2ccc3c(NC(=O)C4CC4)n[nH]c3n2)c1 [SB-710903],1%,0%,0%,33%,41%,61%,15%,52%,0%,0%,50%,0%,0%,67%,0%,0%,0%,0%,5%,15%
Oc1cc(Nc2ccnc3cc(I)ccc23)ccc1F [GW552771],0%,0%,10%,0%,0%,11%,0%,0%,0%,0%,23%,0%,0%,30%,0%,0%,2%,4%,30%,8%
Cc1occc1-c1ncc(OC[C@@H](N)Cc2c[nH]c3ccccc23)cc1-c1ccc2[nH]nc(C)c2c1.O=C(O)C(F)(F)F [GSK682037],6%,0%,35%,0%,2%,0%,0%,0%,0%,30%,25%,22%,11%,43%,0%,0%,0%,0%,99.1%,32%
Cc1ccc(C(=O)N2CC[C@@H](O)C2)cc1-n1c(C)cc(OCc2ccc(F)cc2F)c(Br)c1=O,0%,0%,0%,0%,0%,0%,0%,0%,0%,0%,0%,1%,14%,0%,1%,0%,0%,6%,6%,5%
C[C@@H](Oc1cc(-n2cnc3cc(-c4ccnc(NCCS(C)(=O)=O)c4)ccc32)sc1C(N)=O)c1ccccc1Cl [GSK907232],5%,0%,20%,13%,16%,0%,0%,0%,0%,0%,0%,11%,4%,12%,0%,0%,0%,0%,36%,67%
COc1cc(Nc2nccc(N3CCC(NC(=O)Nc4cccc(C(C)=O)c4)C3)n2)cc(OC)c1OC (stereo not shown) [GSK1379753],14%,0%,16%,0%,11%,0%,0%,0%,0%,0%,27%,0%,17%,46%,0%,0%,0%,0%,11%,16%
Nc1ncnc2c1nc(-c1ccccc1)n2-c1ccccc1 [SKF-97293],5%,48%,7%,12%,13%,21%,0%,21%,3%,41%,0%,0%,3%,0%,7%,14%,4%,11%,11%,15%
COC(=O)Nc1nc2ccc(Oc3ccc(NC(=O)Nc4cc(C(F)(F)F)ccc4F)cc3)cc2n1C.Cl [GW692089],10%,0%,43%,0%,0%,46%,0%,26%,0%,69%,77%,0%,2%,40%,0%,0%,0%,58%,100%,7%
COc1cc2c(cc1OCCN1CCNCC1)ncc1c3ccc(C#N)cc3[nH]c21,0%,8%,24%,0%,17%,31%,0%,6%,3%,99.7%,19%,8%,19%,0%,10%,0%,84%,46%,98.8%,95.7%
CCc1ccc(-c2ccc3c(c2)-c2c(cnn2C)S(=O)(=O)N3C)cc1,0%,20%,7%,0%,0%,3%,3%,0%,0%,6%,0%,0%,0%,0%,20%,0%,0%,0%,8%,22%
COc1cc(Nc2nccc(-c3c(-c4cccc(NC(=O)c5c(F)cccc5F)c4)nn4ccccc34)n2)cc(OC)c1OC [GSK323521],14%,0%,96.9%,20%,21%,0%,0%,7%,28%,0%,90%,0%,6%,0%,13%,2%,30%,0%,20%,30%
O=C(NC1CCN(c2ccnc(Nc3ccc(F)cc3)n2)C1)c1cc2ccccc2s1 (stereo not shown) [GSK1379716],14%,0%,36%,0%,18%,14%,0%,0%,7%,0%,52%,6%,0%,40%,0%,5%,0%,38%,33%,29%
Clc1ccc(-c2nn3ncccc3c2-c2ccnc(Nc3ccc4c(c3)OCCO4)n2)cc1 [GW829116],0%,0%,0%,0%,0%,0%,0%,0%,7%,0%,20%,0%,0%,4%,0%,0%,0%,2%,89%,0%
Cn1cc(-c2ccc3c(c2)CCN3C(=O)Cc2cccc(Cl)c2)c2c(N)ncnc21 [GSK2606590],18%,0%,99.5%,0%,7%,0%,0%,34%,0%,0%,100%,0%,0%,42%,0%,4%,3%,0%,26%,30%
Cc1ccc(F)c(C(=O)Nc2cccc(-c3nn4ccccc4c3-c3ccnc(Nc4cccc(F)c4)n3)c2)c1F [GSK361061],23%,0%,14%,11%,17%,0%,0%,3%,4%,0%,15%,0%,2%,31%,0%,5%,6%,0%,9%,32%

# Source: article PMC5540273 (PLoS ONE, 2017)
